Among all 68,000 compounds or so, about 2,700 (4%) showed an effect of 50% or more. This is one part of a sample in which strong results are shown more often than they occur.

The assay has as its system Plasmodium berghei. Put plainly: Screen against P. berghei liver stage (PbLuc), transformed with Luciferase, at 2uM. In kind it is functional, HepG2. To be noted: tested at 2 uM.
Take `c1cnc(N2CCCC(NCc3ccc(-n4ccnc4)cc3)C2)nc1` (stereo not given): the INHIBITION amounted to 1.91%.
In the case of `Cc1cc(C)cc(OCCN2CCn3c(C)nnc3C2)c1`, the INHIBITION was 20.41%.
For `COc1ccc(-c2cnc(CN3CCn4c(C)nnc4C3)o2)cc1`, the INHIBITION was -19.76%.
The figure for `CCc1nnsc1C(=O)NC1CCN(c2ccccn2)CC1` is 11.97%; for `Cc1cc(C)nc(N2CCCC(c3cccc(-n4ccnc4)n3)C2)n1` (stereo not given) it is -2.89%; for `O=C1CC(c2ccccc2F)c2c(n3ccsc3nc2=O)N1` (stereo not given) it is 25.47%.
As for `COc1ncc(-c2ccc(C(N)=O)cc2)c(OC)n1`, the figure is 29.41%; as for `CC(c1cn2ncsc2n1)n1cc2[nH]cccc-2c1=O` (stereo not given), 30.09%.
For the compound `COC(=O)CC(NC(=O)c1ccccc1OC)c1cccs1` (stereo not given), the INHIBITION was found to be 53.58%.
For `CC(C)(C)c1noc(CCCC(=O)N2CCNC(=O)C2)n1`, the INHIBITION is reported as -31.79%.
As for `Cc1n[nH]c(C2CN(CC(=O)NCCc3ccc(F)cc3)CCO2)n1` (stereo not given), the figure is 5.47%.
`CCc1c(C)nn(CC(=O)NC(C)c2n[nH]c(C)n2)c1C` (stereo not given): the INHIBITION is 40.15%.
As for `CCCn1nccc1S(=O)(=O)N1CCC2(CCCN(C(C)C)C2=O)C1` (stereo not given), the INHIBITION is 38.67%.
The figure for `CN(CCc1ccccn1)C(=O)C1Cc2ccccc2CN1C` (stereo not given) is 31.78%.
As for `Cn1cc(N2CCC(NC(=O)c3c(F)cccc3Cl)C2=O)cn1` (stereo not given), the figure is 50.98%; as for `COc1cccc2c1N(C(=O)c1ccc(C)nc1)CCC2`, 0.79%; as for `CC(C)Oc1ncc(C(=O)N2CCCC(C(=O)O)C2)cc1Cl` (stereo not given), 0.51%.
Turning to `NC(=O)c1ccccc1-n1cc(-c2cccc(C(=O)O)c2)cn1`, the INHIBITION was 0.51%.
As for `Fc1cccc(F)c1Cn1c(C2CCNCC2)cc2cccnc21`, the figure is 13.17%.
The figure for `CC(C)(CO)Nc1cc(-c2cn[nH]c2)ncn1` is 6.03%; for `Cc1nc(CN2CCCC(Cn3cc(CCO)nn3)C2)c2ccccn12` (stereo not given) it is -27.82%; for `CCC1CN(CC(=O)N2CCC2)CCN1CCOC` (stereo not given) it is 24.15%.
The figure for `O=C1CO[C@H]2CN(S(=O)(=O)c3ccccc3)C[C@H]2N1Cc1ccccc1` is 15.98%; for `Cc1nn(Cc2ccc(C(=O)NCCCN3CCCC3=O)o2)c(C)c1Cl` it is 26.37%; for `COc1ncnc(N)c1CNCCc1ccc(-n2cccn2)cc1` it is 18.37%.
Regarding `COc1ccc(C(O)CNC(=O)Nc2cc(C)nn2C)cc1` (stereo not given), the INHIBITION is listed as 34.83%.
As for `CNS(=O)(=O)c1ccc(CNC(=O)C2CCCO2)cc1` (stereo not given), the figure is 52.17%.
In the case of `COCc1cccc(C(=O)N2CCCN(C(=O)OCC(C)C)CC2)c1`, the INHIBITION is listed as 29.19%.
On to `Cc1noc(-c2ccc(N3CCC(C(=O)N4CCCC4)CC3)nc2)n1`, for which the INHIBITION was 51.96%.
Consider `COc1cccc(CNC(=O)CCC2=Nc3ccccc3S(=O)(=O)N2)c1`, for which the INHIBITION is -1.65%.

These data come from ChEMBL document CHEMBL4513216, “Probing the Open Global Health Chemical Diversity Library for Multistage-Active Starting Points for Next-Generation Antimalarials” (ACS Infect Dis, 2020).
